# This is a sample that favours compounds with a hit; in the whole collection about 3.7% have one here.
# HTT prom inh = HTT promoter inhibition; HEK293 HTT promoter firefly luciferase reporter, 24 h; Potency, µM (doses to about 57.5 µM), inactives show at the top dose activity change, negative = inhibition, hits mostly inhibitors; actives 0.93% (n = 48,000); also: potency is read from the fitted curve at half-maximal effect; nearly all actives have a fitted effect of over 50% in size
#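 HEK293 luciferase promoter-reporter cells (2,500/well) plated 24 h, then compounds added at up to 57.5 uM final for 24 h at 37 °C. Firefly luminescence by Dual-Glo, normalized to vehicle (0%) and zero RLU (-100%).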
# GALK inhibitor = GALK (human) enzyme inhibition; P51570; recombinant GALK, Kinase-Glo ATP luminescence, 1 h; Potency, µM (doses to about 57.5 µM), for the others: at the top dose activity, negative = inhibition, hits mostly inhibitors; 44,000 tested, under 10 active; AID 1347072;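 also: plate controls were full GALK reaction for no effect and reaction lacking GALK for full effect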
#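 Luminescent ATP-depletion readout (Kinase-Glo Plus) after 1 h room-temperature incubation of human GALK (5 nM) with galactose 100 µM and ATP 35 µM, pH 8.0 HEPES/Mg2+ buffer; compounds tested in qHTS format.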
# GPR32 ag = GPR32 (DRV1) agonism, beta-arrestin recruitment; O75388; CHO-K1 GPR32 beta-arrestin PathHunter luminescence, 90 min; zero percent set by DMSO-only wells; activation, % at 76.9 µM; actives 2.5% (n = 48,000); AID 1346428;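 active = activation of at least 60% and not above a set upper limit, about 1 call in 100 departs from these limits; inconclusive = activation of 40% to 60%, or above that upper limit; inactive = activation under 40%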; also: 0% is about no effect
#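 Agonism was scored as beta-arrestin recruitment to ProLink-fused GPR32 in stably transfected CHO-K1 cells, giving a chemiluminescent beta-Gal signal; compounds were incubated 90 min at 37 °C.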
# HTT-AS act = activates huntingtin-antisense promoter activity; HEK293 HTT-AS promoter firefly luciferase reporter, 24 h; response scale: percent change from vehicle, -100% = no light; Potency, µM (top dose mostly 57.5 µM), without a hit: top-dose activity change, positive = activation, hits mostly activators; actives 0.24% (n = 48,000); also: potency is read from the fitted curve at half-maximal effect; nearly all actives have a fitted effect of over 55% in size
#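 HEK293 Fluc reporter, 2,500 cells/well, 24 h pre-culture; cpds up to 57.5 uM final, 24 h 37 degrees C; Dual-Glo, 10 min RT; normalized vehicle = 0%, zero RLU = -100%.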
# TSG101-PTAP inh = inhibitors of HIV-1 PTAP binding to human TSG101, validation; Q99816; Fluorescence polarization, FITC-PTAP peptide/Tsg101, 20 min; Potency, µM (titrated, usually from 115 µM), hits mostly inhibitors; 44,000 tested, under 10 active; AID 1347069; also: potency is read from the fitted curve at half-maximal effect; 0% is about no effect
#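 Fluorescence polarization: Tsg101 binding domain (10 uM final) in 10 mM HEPES pH 7.5, 0.15 M NaCl, 0.01% Tween 20, 3 mM EDTA, 0.1 mM TCEP; compounds pinned; FITC-PTAP peptide 50 nM final; 20 min, r.t.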
# B2AR arrestin ag = agonists recruiting beta-arrestin to human beta2-adrenergic receptor; 44,000 tested, under 10 active; P07550; Potency, µM (highest dose often 46.1 µM), usual class: activators; HTLA Tango cells, beta-arrestin recruitment, luciferase luminescence, 18 h;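 also: potency is read from the fitted curve at half-maximal effect; 0% = DMSO and full agonism = EC100 isoproterenol or metaproterenol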
# Target sequence (P07550 whole entry, looked up): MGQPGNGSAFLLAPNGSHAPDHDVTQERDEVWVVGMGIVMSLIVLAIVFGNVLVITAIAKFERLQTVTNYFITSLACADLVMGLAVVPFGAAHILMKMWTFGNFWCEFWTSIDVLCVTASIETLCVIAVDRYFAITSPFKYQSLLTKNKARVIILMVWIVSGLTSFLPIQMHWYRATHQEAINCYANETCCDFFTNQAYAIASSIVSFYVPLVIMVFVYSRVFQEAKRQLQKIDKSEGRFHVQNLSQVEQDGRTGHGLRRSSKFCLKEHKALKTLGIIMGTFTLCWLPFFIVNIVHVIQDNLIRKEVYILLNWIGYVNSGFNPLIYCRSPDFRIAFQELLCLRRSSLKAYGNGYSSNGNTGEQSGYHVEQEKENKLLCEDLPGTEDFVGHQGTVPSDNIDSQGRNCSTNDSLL
#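 Tango cells expressing recombinant beta2-AR and beta-arrestin were treated with compounds (up to 46 microM titration) in DMEM with 1% FBS for 18 hr at 37 degrees C. Beta-arrestin recruitment drove tTA-dependent luciferase, read by luminescence; curves were fitted and classed.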
# * marks the source's active call; other numbers are inactive results; i = inactive; ? = inconclusive; / = no result given; ! = not active in a repeat; [ ] = another dose, or the depositor's remark. Unless noted, calls follow the shape of the dose curve; as a rule, active = well fitted curve in the direction sought with a large enough effect; inconclusive = small, poorly fitted or top-dose-only effect, or another doubt; inactive = no such curve, though single readings can be large; an effect the other way counts as inactive or inconclusive.
SMILES,HTT prom inh,GALK inhibitor,GPR32 ag,HTT-AS act,TSG101-PTAP inh,B2AR arrestin ag
COC(=O)c1cc(Cl)ccc1NC(=O)CSc1ncc(S(=O)(=O)c2ccc(Br)cc2)c(=O)[nH]1,-12%,-11%,100*,-6%,i,i
CCCn1ccc2c(OCC(=O)NCc3ccccc3Cl)cccc2c1=O,-18%,-2%,69*,-10%,i,i
Clc1ccc(N2CCN(c3ncnc4c3nc3n4CCCC3)CC2)cc1,1.4µM*,3%,14,-90%,i,i
Cc1nc2c(c(C)nn2C(C)(C)C)c(C)c1CCC(=O)Nc1ccc(F)cc1,-19%,7%,74*,-19%,i,i
COc1ccc(-c2nc(CSCC(=O)N3CCN(c4ccccc4F)CC3)c(C)o2)cc1,28µM*,9%,14,-66%,i,i
CCOc1ccc(-c2cc(C(=O)N3CCN(c4cccc(C)c4)C(C)C3)c3ccccc3n2)cc1 (stereo not drawn),-18%,-2%,-16,0%,i,i
CN(C)C(=O)[C@H](O)[C@H](Cc1ccccc1)NC(=O)c1cc2cc(Cl)ccc2[nH]1,?,/,/,-34%,/,/
Cc1ccc(C2C=C(c3ccc(Cl)cc3)Nc3nc(NC(=O)c4ccco4)nn32)cc1 (stereo not drawn),?,3%,108*,-50%,i,i
COc1ccc(Cl)cc1NC(=O)Cn1c(=O)oc2cc(S(=O)(=O)N3CCCCCC3)ccc21,?,-3%,7,-22%,i,i
CC(=O)c1cccc(NC(=O)c2nc3ccccc3n(C)c2=O)c1,-16%,6%,62*,?,i,i
COc1ccc(CC2C(=O)Nc3ccc(Br)cc32)cc1OC (stereo not drawn),-13%,5%,-18,-18%,i,i
C[C@H]1O[C@H](O[C@H]2[C@H](O)[C@@H](O)[C@@H](O[C@H]3[C@H](O)[C@@H](O)C(O)O[C@H]3CO)O[C@H]2CO)[C@H](O)[C@@H](O)[C@H]1N[C@H]1C=C(CO)[C@@H](O)[C@H](O)[C@@H]1O (stereo partly drawn),10%,/,/,0%,/,/
CCOC(=O)CSc1nc2ccc(NC(=O)c3ccccc3F)cc2s1,-7%,4%,107*,-20%,i,i
CCc1ccc(Sc2cc(C(=O)NCc3cccc(OC)c3)c3ccccc3n2)cc1,?,-4%,6,-44%,i,i
Cc1cc(N2CCOCC2)cc2[nH]c(-c3c(NC[C@@H](O)c4cccc(Cl)c4)cc[nH]c3=O)nc12,?,/,/,-39%,/,/
CCc1ccc(Sc2cc(C(=O)NCCCN3CCC(C)CC3)c3ccccc3n2)cc1,-25%,-1%,89*,-19%,i,i
C#Cc1cccc(Nc2ncnc3cc(OCCOC)c(OCCO)cc23)c1,?,/,/,-36%,/,/
CCc1ccc(CNC(=O)COc2cc(=O)n(CC)c3ccccc23)cc1,-39%[11.5 µM],0%,117*,-29%,i,i
COc1ccc(-c2noc(-c3ccc(N4CCN(C)CC4)c([N+](=O)[O-])c3)n2)cc1,2%,-11%,6,24%,i,i
CCOC(=O)CSc1nc2ccc(NC(=O)c3ccccc3)cc2s1,-7%,-6%,82*,-7%,i,i
CSc1cccc(Nc2ncc3cc(-c4c(Cl)cccc4Cl)c(=O)n(C)c3n2)c1,0%,/,/,0%,/,/
Cc1ccc(-n2ncc3c(N4CCN(C)CC4)ncnc32)cc1C,-32%,-3%,75*,-17%,i,i
COc1ccc(/C(C)=C/C(=O)O)c(OC)c1,4%,/,-6,3%,/,/
Cc1ccc(-c2cn(-c3ccc(Cl)cc3)c(S(=O)(=O)CC(=O)Nc3ccccc3)n2)cc1,-19%,2%,-19,?,i,i
CCOC(=O)N1CCc2c(sc(NCc3sccc3C)c2C(=O)Nc2ccc(OC)cc2OC)C1,?,-3%,117*,-86%,i,i
CC(C)Oc1ccc(CNC(=O)Cn2nc(N3CCN(c4ccccc4)CC3)ccc2=O)cc1,-15%,-3%,68*,-29%,i,i

# Screening data deposited in PubChem by National Center for Advancing Translational Sciences (NCATS).
